About 1,200 (1.4%) of roughly 86,000 compounds were called active. What follows is part of a selection rich in actives, with near analogues and random picks from the rest. A number with no mark means an inactive call. Rule as the data show it: active = activity above about 200%; inactive = the rest.

The values below come from PubChem BioAssay AID639 (Emory University Molecular Libraries Screening Center, 2007).

The experiment deals with Estrogen receptor (Homo sapiens) (UniProt P03372). The experiment in a line: enhancers of ERα–SRC-1 coactivator binding, primary screen, biochemical, TR-FRET, ERα LBD, low estradiol (AID 639).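 Also: binding measured in presence of low estradiol as agonist stimulus; 0% = peptide alone without receptor and 100% = receptor with peptide.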 The following applies: TR-FRET ERalpha-LBD/SRC-Cy5 coactivator binding, 2 h; at 25.6 µM; hits give high values; 100 = basal binding, no effect. (In general: Time-resolved FRET reads energy transfer from a long-lived donor to a nearby acceptor.)
Sequence of Estrogen receptor (Homo sapiens) (P03372 whole entry, looked up, the tested form may be a part): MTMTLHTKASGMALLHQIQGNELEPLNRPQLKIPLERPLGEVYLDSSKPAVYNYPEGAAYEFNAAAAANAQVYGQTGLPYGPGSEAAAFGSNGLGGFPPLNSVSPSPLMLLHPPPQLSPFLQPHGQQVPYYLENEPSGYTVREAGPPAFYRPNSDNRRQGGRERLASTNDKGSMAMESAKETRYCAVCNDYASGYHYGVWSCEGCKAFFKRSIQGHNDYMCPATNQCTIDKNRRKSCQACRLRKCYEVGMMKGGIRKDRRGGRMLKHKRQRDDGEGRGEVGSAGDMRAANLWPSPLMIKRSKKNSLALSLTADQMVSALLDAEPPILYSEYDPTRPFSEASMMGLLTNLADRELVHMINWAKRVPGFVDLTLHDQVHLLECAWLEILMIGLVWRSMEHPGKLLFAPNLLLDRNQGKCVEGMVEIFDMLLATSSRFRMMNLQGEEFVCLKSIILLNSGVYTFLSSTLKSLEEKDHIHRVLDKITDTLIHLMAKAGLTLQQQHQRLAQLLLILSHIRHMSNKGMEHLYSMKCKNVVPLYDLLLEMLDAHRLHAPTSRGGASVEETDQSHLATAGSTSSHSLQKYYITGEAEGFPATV
For `O=c1[nH]c(SCc2ccccc2)nnc1-c1ccccc1`, the coactivator binding (% of control) is 103%.
Regarding `COC(=O)c1ccc(NC(=O)C23CC4CC(C2)CC(n2cnc(Cl)n2)(C4)C3)cc1`, the coactivator binding (% of control) was 101%.
The same measure for `Cc1nc(NC(=O)CN(C)S(=O)(=O)c2ccc(Cl)cc2)sc1C`: 105%.
The same measure for `COc1ccc(NC(=O)CSc2nnc(-c3cccs3)n2Cc2ccco2)cc1OC`: 95.3%.
The same measure for `Cc1ccc(OCC(=O)Nc2ccc(-c3nnc(-c4ccco4)o3)cc2)cc1`: 172%.
As to `COc1cc(-c2nc(-c3ccncc3)no2)cc(OC)c1OC`, the coactivator binding (% of control) was 87.6%.
On to `CCCNC(=S)N1CCC(NC(=O)C23CC4CC(CC(C4)C2)C3)CC1`, for which the coactivator binding (% of control) was 108%.
The figure for `CC(C)C(OC(=O)c1cccs1)C(=O)NC1CCCCC1` (stereo unspecified) is 115%.
The figure for `COC(=O)C(C(=O)Nc1cccc(C)n1)C1CCCCCC1` (stereo unspecified) is 76.6%.
The figure for `CCOc1nc(-c2ccc(OC)cc2)ccc1-c1noc(-c2cc(OC)c(OC)c(OC)c2)n1` is 239% (active); for `Cc1cccc(-n2ncc3c(N4CCc5ccccc54)ncnc32)c1` it is 137%; for `CCn1c(COc2ccccc2)nnc1SCC(=O)Nc1ccc2c(c1)OCCO2` it is 115%.
Regarding `O=S(=O)(NC1CCCCC1)c1ccc(F)c2ccccc12`, the coactivator binding (% of control) was 91.4%.
The figure for `COCCNC(=O)Cn1cc(C(=O)c2cccs2)c2ccccc21` is 102%; for `Nn1c(Cc2cccc3ccccc23)nnc1SCC(=O)N1CC(=O)Nc2ccccc21` it is 63.7%.
The figure for `O=C(NCc1ccco1)c1cccn2c(=O)c3cc(Br)ccc3nc12` is 232% [fluorescence artefact?] (active).
The same measure for `CCOc1ccc(C(=O)NCCCN2CCCC2=O)cc1`: 96%.
`O=C(Nc1nncs1)c1cccc(S(=O)(=O)N2CCCCC2)c1`: the coactivator binding (% of control) is 91.9%.
The same measure for `O=C(NCCc1ccc(Cl)cc1)C1CC(=O)N(C2CCCCC2)C1` (stereo unspecified): 133%; for `O=C(c1cc2c(s1)CCC2)N1CCN(c2ccccc2)CC1`: 19.5%; for `Fc1ccc(-c2nnc3sc(-c4ccc5c(c4)OCO5)nn23)cc1`: 258% (active).
The figure for `O=C(CSc1nnc(-c2ccc(NS(=O)(=O)c3ccccc3)cc2)o1)NCC1CCCO1` (stereo unspecified) is 103%; for `Cc1cccc(OCCCC(=O)Nc2ccc(S(=O)(=O)N3CCCC3)cc2)c1` it is 94.6%.
On to `O=c1c(-c2ccc3c(c2)OCCO3)c(C(F)(F)F)oc2cc(O)cc(O)c12`, for which the coactivator binding (% of control) was 346% [fluorescence artefact?] (active).
The figure for `COc1ccc(NC(=O)CC2COc3ccccc3O2)c(OC)c1` (stereo unspecified) is 104%; for `O=C(Nc1nc2cc3c(cc2s1)OCCO3)c1cccc(S(=O)(=O)N2CCOCC2)c1` it is 122%; for `CCOC(=O)c1c(N=CN(C)C)c(C#N)c2n1CCCC2` it is 111%.
The figure for `CCN1C(=O)/C(=C\N2CCN(c3ccccc3)CC2)SC1=S` is 289% (active); for `COc1ccc(OC(C)C(=O)Nc2cccnc2)cc1` (stereo unspecified) it is 102%.
As for `COC(=O)c1cc(OC)ccc1-c1ccc(OC)cc1`, the coactivator binding (% of control) was 117%.
The figure for `CCn1c(=O)cc(OCC(=O)NCCCN2CCN(c3cccc(Cl)c3)CC2)c2ccccc21` is 107%; for `CCC(=O)Nc1nc2ccccc2n1Cc1ccccc1C` it is 117%.
With `Cc1cc(=O)oc2cc(OCC3CC(c4ccccc4Cl)=NO3)ccc12` (stereo unspecified), the coactivator binding (% of control) was 117%.
The same measure for `CCOCc1nnc(NC(=O)CSc2ccc(C)cc2)s1`: 102%; for `Cc1nc(N2CCOCC2)nc2c1CCCC2`: 111%; for `O=C(CSc1nc2cccnc2n1Cc1ccccc1)N1CCc2ccccc21`: 156%.
The figure for `COc1ccc(N(CC(=O)NC2CCCCC2)C(=O)CNC(=O)c2ccco2)c(OC)c1` is 113%; for `COc1ccc(-n2c(C)cc(C(=O)CSc3nnc(-c4cccs4)o3)c2C)cc1` it is 201% (active).
In the case of `CCc1nc(N2CCN(c3nc(C)cc(C)n3)CC2)c2oc3ccccc3c2n1`, the coactivator binding (% of control) is 155%.
On to `COc1ccccc1NC(=O)CSc1nc2sc(C)c(C)c2c(=O)n1Cc1ccco1`, for which the coactivator binding (% of control) is 225% (active).
For the compound `COC(=O)c1ccccc1NC(=O)Cc1ccccc1OC`, the coactivator binding (% of control) is 120%.
Turning to `C/C(=N\NC(=O)c1ccc(C)cc1)C1C(=O)c2ccccc2C1=O`, the coactivator binding (% of control) was 71.8%.
The figure for `CC(=O)c1ccc(-n2nnnc2SCC(=O)N2CCN(C(=O)c3ccco3)CC2)cc1` is 102%; for `CNC(=S)N1N=C(c2ccccc2)CC1c1ccc(Br)cc1` (stereo unspecified) it is 171%; for `CCn1c(Cc2ccccc2)nnc1SCC(=O)Nc1ccccc1` it is 122%.
For the compound `Cc1ccc2cc(C#N)c(SCC(=O)NCC3CCCO3)nc2c1C` (stereo unspecified), the coactivator binding (% of control) is 240% [fluorescence artefact?] (active).
On to `CCS(=O)(=O)N1CCC(C(=O)N2CCN(c3ccccc3)CC2)CC1`, for which the coactivator binding (% of control) was 103%.
The figure for `CCOC(=O)c1nnn(-c2nonc2-n2cccc2)c1CN1CCC(C(=O)OCC)CC1` is 114%.
The figure for `COc1ccc(C2(CNC(=O)C(c3ccccc3)c3ccccc3)CCOCC2)cc1OC` is 103%; for `COc1cc(Cl)c(C)cc1NC(=O)CSc1nnc(-c2cccnc2)n1Cc1ccco1` it is 90.9%; for `CCN(CC)C(=O)CSc1ncnc2c1cnn2-c1ccccc1` it is 117%.
The figure for `CC(=O)c1ccc(S(=O)(=O)N2CCN(c3nc4c(C)c(C)ccc4cc3C#N)CC2)cc1` is 225% [fluorescence artefact?] (active); for `CC(=O)Oc1ccc(NC(=O)CCC2CCCCC2)c(C(=O)O)c1` it is 105%.
For the compound `COc1ccc(C(=O)N2CC3(C)CC2CC(C)(C)C3)cc1OC` (stereo unspecified), the coactivator binding (% of control) was 118%.
The figure for `N=c1c2c3c(sc2nc2n1CCCCC2)CCCC3` is 113%.
As to `CCc1nnc(NC(=O)CCC(=O)NCc2ccccc2OC)s1`, the coactivator binding (% of control) is 76.9%.
The same measure for `O=C(Oc1ccc(-c2nc(-c3ccccn3)no2)cc1)c1ccccc1`: 210% (active).
Take `COc1ccc(N2CCN(Cc3ccc(Br)s3)CC2)cc1`: the coactivator binding (% of control) was 108%.
Take `COC(=O)CSc1nc(C)c2ccc(OC)cc2n1`: the coactivator binding (% of control) was 100%.
The same measure for `CC(C)N1C(=S)SC(C)(C)C1n1oc(=O)n(-c2ccc(Cl)c(Cl)c2)c1=O` (stereo unspecified): 113%.
The same measure for `CC1CCCC(C)N1CCCNC(=O)c1cc2c(=O)n(C)c3ccccc3c2n1C` (stereo unspecified): 74.4%; for `CCn1c(SCC(=O)NCC2CCCO2)nc2cc(S(=O)(=O)N3CCCCC3)ccc21` (stereo unspecified): 88.2%.
The same measure for `Cc1cc(NS(=O)(=O)c2ccccc2)no1`: 122%.
As for `Cc1cc(NC(=O)CSc2nc(C(C)C)nc3sc4c(c23)CCC(C)C4)no1` (stereo unspecified), the coactivator binding (% of control) was 269% [fluorescence artefact?] (active).
The figure for `O=C(c1ccc2c(c1)OCO2)N1CCN(C(=O)c2ccco2)CC1` is 103%; for `COc1ccc(S(=O)(=O)N2CCOCC2)cc1C(=O)Nc1nc2ccccc2s1` it is 206% [fluorescence artefact?] (active).
The same measure for `CCOC(=O)c1cnc(-n2nc(C)cc2C)nc1-n1nc(C)cc1C`: 116%.
In the case of `O=C(NCCCN1CCCCCC1)c1ccc(N2CCCC2=O)cc1`, the coactivator binding (% of control) is 588% [fluorescence artefact?] (active).
The figure for `CCCC1(C(=O)OCC)NC(c2ccc(N(C)C)cc2)C2C(=O)N(c3ccc4c(c3)OCCO4)C(=O)C21` (stereo unspecified) is 117%; for `Cc1cc(C)nc(N2CCN(c3ncnc4c3oc3ccccc34)CC2)n1` it is 144%; for `Cc1cccc2cc(C#N)c(N3CCCC3)nc12` it is 109%.
Turning to `CCOC(=O)c1csc(NC(=O)c2ccc(S(=O)(=O)N3CCCC3)cc2)n1`, the coactivator binding (% of control) is 108%.
The same measure for `CC1(C)C2CCC13CS(=O)(=O)NC3C2` (stereo unspecified): 96.5%; for `CCCOc1ccc(N2C(=O)CC(N(CCc3ccc(S(N)(=O)=O)cc3)C(C)=O)C2=O)cc1` (stereo unspecified): 126%; for `CC1Cc2ccccc2N1C(=O)CSc1nnc(-c2ccc(S(=O)(=O)N3CCCCC3)cc2)o1` (stereo unspecified): 304% (active).
In the case of `CCCCCN1CC(O)=C(c2ccccc2)C1=N`, the coactivator binding (% of control) was 30.5%.
Regarding `Cc1ccc(OCC(=O)Nc2ccc(-c3nc4ncccc4o3)cc2)cc1`, the coactivator binding (% of control) is 315% [fluorescence artefact?] (active).
As for `CC1Cc2ccccc2N1C(=O)CSc1nc2ccccc2o1` (stereo unspecified), the coactivator binding (% of control) is 111%.
The same measure for `COc1ccc(-n2ncc3c(N4CCCc5ccccc54)ncnc32)cc1`: 97.2%; for `Cc1cccc(-n2nc3c(c2NC(=O)c2ccc(Br)o2)CSC3)c1C`: 129%.
As to `COC(=O)COc1ccc(S(=O)(=O)N2CCOCC2)cc1`, the coactivator binding (% of control) was 108%.
The figure for `O=S(=O)(NCCc1ccccc1)c1ccccc1` is 245% [fluorescence artefact?] (active).
The figure for `CCN(CC(=O)Nc1ccccc1OC)C(=O)Cn1cnc2ccccc2c1=O` is 97.9%.
As for `Cc1ccc(C2=CSC3=NS(=O)(=O)CCN23)cc1C`, the coactivator binding (% of control) is 100%.
For the compound `CCCCc1nc(NCCN)c(C#N)c2c1CSC(C)(C)C2`, the coactivator binding (% of control) was 85.4%.
For the compound `COc1ccc(CN(C(=O)CSc2nnc(-c3ccc(OC)c(OC)c3)o2)c2ccc(F)cc2)cc1`, the coactivator binding (% of control) is 95.1%.
The figure for `COCCn1c(SCc2nc3cc(OC)c(OC)cc3c(=O)[nH]2)nnc1-c1ccncc1` is 112%; for `CCn1c(SCC(=O)Nc2cccc(F)c2)nnc1-c1cc2cc(Br)ccc2o1` it is 476% (active).
Take `CC(C)C(c1nnnn1CCc1ccccc1)N1CCN(C(=O)c2ccco2)CC1` (stereo unspecified): the coactivator binding (% of control) was 118%.
Take `COc1ccc(CCn2c(=N)c(C(=O)NCc3ccco3)cc3c(=O)n4cccc(C)c4nc32)cc1`: the coactivator binding (% of control) is 92.3%.
The same measure for `O=C(Nc1ccc(Br)cc1)c1cccc(NC(=O)C2C3CC4OC(=O)C2C4C3)c1` (stereo unspecified): 115%.
